Laboratory results published in PubChem BioAssay AID651774 (Broad Institute, 2012).
Results with a measured potency or affinity are listed apart. Active and inactive are the calls of the source. How the calls were made is not given here.

Assay: HeLa cell viability loss – 24 h, dry powder, cytotoxicity control, dose response (AID 651774)
Conditions: CellTiter-Glo ATP luminescence; series mostly up to 35 µM; activity change, negative = cytotoxicity: at the top concentration

| Structure (SMILES) | activity change, negative = cytotoxicity | outcome |
| --- | --- | --- |
| Cn1nnc(NCc2ccccc2)n1 | -9.85% (inactive) | – |
| O=C(Cc1cccc(F)c1)NC1CCCC1 | -2.5% (inactive) | – |
| CCn1nnc(NCc2ccc(C(C)C)cc2)n1 | -5.76% (inactive) | – |
| CC(C)c1ccc(CNc2nn[nH]n2)cc1 | -3.7% (inactive) | – |
| Cc1cccc(CC(=O)NC2CCCC2)c1 | -17.9% (inactive) | – |
| O=C(Cc1ccc2ccccc2c1)NC1CCCC1 | 3.82% (inactive) | – |
| CCn1nnc(NCc2ccc(C(F)(F)F)cc2)n1 | -1.34% (inactive) | – |
| Cn1nnnc1NCc1ccc(N2CCCC2)cc1 | -3.44% (inactive) | – |
| O=C(Cc1ccc(C(F)(F)F)cc1)NC1CCCC1 | -3.86% (inactive) | – |
| CC(C(=O)NC1CCCC1)c1ccc(-c2ccccc2)cc1 (stereo not drawn) | 6.08% (inactive) | – |
| O=C(Cc1ccccc1F)NC1CCCC1 | 16% (inactive) | – |
| O=C(Cc1cccc(C(F)(F)F)c1)NC1CCCC1 | -3.06% (inactive) | – |
| O=C(Cc1ccc(-c2ccccc2)cc1)N1CCOCC1 | 6.81% (inactive) | – |
| Cn1nnnc1NCc1ccccc1 | 11.8% (inactive) | – |
| O=C(Cc1ccc(-c2ccccc2)cc1)NC1CCNCC1 | -0.852% (inactive) | – |
| CCNC(=O)Cc1ccc(-c2ccccc2)cc1 | -6.05% (inactive) | – |
| O=C(Cc1ccc(-c2ccccc2)cc1)NC1CCC1 | 8.77% (inactive) | – |
| CCn1nnnc1NCc1ccc(C(F)(F)F)cc1 | -7.68% (inactive) | – |
| O=C(Cc1cccc(Cl)c1)NC1CCCC1 | -1.26% (inactive) | – |
| CN1CCC(NC(=O)Cc2ccc(-c3ccccc3)cc2)CC1 | -0.521% (inactive) | – |
| O=C(Nc1nnc(-c2ccc3c(c2)OCCO3)o1)C1CCCCC1 | -9.17% (inactive) | – |
| CN(C(=O)Cc1ccc(-c2ccccc2)cc1)C1CCCC1 | -9.17% (inactive) | – |
| CCn1nnnc1NCc1ccc(N2CCCC2)cc1 | – | inactive |
| O=C(Cc1cccc(OC(F)(F)F)c1)NC1CCCC1 | -1.72% (inactive) | – |
| N#Cc1cccc(CC(=O)NC2CCCC2)c1 | -5.54% (inactive) | – |
| O=C(Cc1ccc(OC(F)(F)F)cc1)NC1CCCC1 | 5.09% (inactive) | – |
| FC(F)(F)c1ccc(CNc2nn[nH]n2)cc1 | 1.22% (inactive) | – |
| O=C(Cc1ccc(-c2ccccc2)cc1)NCC1CCCC1 | 9.56% (inactive) | – |
